# Rows were chosen to be rich in hits. Some 2.3% of all compounds tested hit in one or more screens of this group.
# IDH1 R132H inh – inhibitors of human mutant IDH1 R132H; IDH1-R132H enzyme, NADPH consumption, diaphorase/resazurin fluorescence; O75874; Potency, µM (titrated, usually from 76.6 µM), actives largely listed as inhibitors; AID 602179; 0.093% of 390,000 active; note: nearly all actives have a fitted effect of over 65% in size
# Target sequence (O75874 whole entry R132H, stated change not applied): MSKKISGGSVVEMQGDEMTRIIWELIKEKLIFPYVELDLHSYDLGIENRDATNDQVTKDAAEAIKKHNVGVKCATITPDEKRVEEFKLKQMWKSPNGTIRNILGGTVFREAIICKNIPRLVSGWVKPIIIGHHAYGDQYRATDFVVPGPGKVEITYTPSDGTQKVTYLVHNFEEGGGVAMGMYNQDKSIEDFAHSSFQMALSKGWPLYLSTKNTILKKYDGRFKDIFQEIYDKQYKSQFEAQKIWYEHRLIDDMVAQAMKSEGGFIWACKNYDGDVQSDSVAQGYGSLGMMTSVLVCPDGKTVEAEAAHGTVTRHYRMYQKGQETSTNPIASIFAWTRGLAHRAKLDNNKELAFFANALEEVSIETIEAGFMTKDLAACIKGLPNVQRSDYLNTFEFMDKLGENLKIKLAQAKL
#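 IDH1-R132H (0.5 ug/mL) preincubated 30 min with compound, then NADPH (0.016 mM) and alpha-KG (2 mM) added; 80 min at RT, pH 7.5. Remaining NADPH coupled via diaphorase/resazurin to fluorescence (540/590 nm); concentration-response curves normalized to no-enzyme control.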
# Apoferritin bind – candidate novel general anesthetic via apoferritin binding; Potency, µM (top dose mostly 77.5 µM), hits mostly inhibitors; 0.074% of 350,000 active; AID 485281; P02791; apoferritin/1-aminoanthracene competitive binding, fluorescence; note: nearly all actives have a fitted effect of over 20% in size
# Target sequence (P02791 2-175 limits assumed): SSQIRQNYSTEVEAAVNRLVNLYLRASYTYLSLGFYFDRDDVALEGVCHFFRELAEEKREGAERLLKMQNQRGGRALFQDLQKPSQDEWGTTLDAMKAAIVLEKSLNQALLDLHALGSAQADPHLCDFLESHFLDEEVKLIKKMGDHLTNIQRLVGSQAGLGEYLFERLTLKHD
#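 Apoferritin-based anesthetic binding model; compound displacement of fluorescent 1-AMA measured as endpoint fluorescence after 10 minutes at room temperature, scaled to free-ligand and complex controls.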
# Nrf2 activator – Nrf2 pathway activation; AID 624171; 0.31% of 410,000 active; Potency, µM (series often up to 46.1 µM), most hits filed as activators; AREc32 ARE-luciferase reporter (MCF7-derived line), luminescence, 24 h; note: nearly all actives have a fitted effect of over 65% in size
#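 For detection, Steady-Glo was added and plates sat 30 min at RT; before that, AREc32_Fluc cells grown overnight in OPTI-MEM/5% FBS had been treated with 23 nL compound for 24 hr at 37 deg C.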
# Giardia kill – kills Giardia lamblia; Giardia lamblia trophozoite viability; activity change, % at 7.66 µM, hits read low; 0.15% of 340,000 active; in the data active = activity change below about -80%; inconclusive = between about -30% and that limit;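 note: parasites exposed to compound for two days anaerobically before the ATP read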
#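 Media and compound were dispensed first, then trophozoites at 100 cells/well; plates sat 48 hrs at 37 deg C without oxygen before ATP luminescence reagent was added and read after 15-30 min at room temperature.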
# A549 tox – A549 cytotoxicity, counter-screen for Nrf2 inhibitors; AID 504648; 0.16% of 390,000 active; Potency, µM (highest dose often 46 µM), actives largely listed as inhibitors; A549 ARE-Fluc cells, CellTiter-Fluor viability, 18-24 h
#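 A549 ARE_Fluc cells in 5% FBS OPTI-MEM were exposed to compounds in concentration-response for 18-24 h at 37 deg C. Viability was read by CellTiter-Fluor fluorescence (Ex 405/Em 525) after 30 min, before the luciferase read.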
# Nrf2 inh – inhibitors of Nrf2 signaling. 2.1% of 360,000 active. Potency, µM (top dose mostly 46 µM), actives largely listed as inhibitors. A549 ARE-Fluc reporter, luciferase luminescence, 18-24 h; note: nearly all actives have a fitted effect of over 60% in size
#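 In this cell-based qHTS, ARE-driven firefly luciferase in A549 cells reports Nrf2 activity; the luminescent signal after BugLite lysis is the measured value, with a prior CellTiter-Fluor read for cell health.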
# Numbers stand for hits; i = inactive; ? = inconclusive; nt = no result shown; [ ] = another dose, or the depositor's remark. Unless noted, calls come from the whole dose curve; as a rule, active = well fitted curve in the direction sought with a large enough effect; inconclusive = small, poorly fitted or top-dose-only effect, or another doubt; inactive = no such curve, though single readings can be large; an effect the other way counts as inactive or inconclusive.
SMILES,IDH1 R132H inh,Apoferritin bind,Nrf2 activator,Giardia kill,A549 tox,Nrf2 inh
CSc1cccc(NS(=O)(=O)c2ccc(F)cc2)c1,i,?,i,i,i,?
Cc1oc2ccc(O)c(CN3CCN(C)CC3)c2c1C(=O)Nc1cccc(C(F)(F)F)c1,i,i,i,nt,i,i
O=C(c1ccc(CSc2nc3ccncc3n2Cc2ccc(F)cc2)cc1)N1CCCCCC1,i,i,i,nt,i,18.4µM
OC[C@H]1O[C@@H](n2cnc3c(NCc4ccco4)ncnc32)[C@H](O)[C@@H]1O,i,nt,?,i,?,8.2µM
CCOC(=O)c1ccc(NC(=O)CCCn2c(=O)c3cccn3c3ccccc32)cc1,i,i,i,nt,i,i
O=C(N/N=C(\c1ccccc1)c1cccnc1)c1ccc(O)cc1,i,i,i,i,i,i
CN=c1scc(-c2ccccc2F)n1/N=C/c1ccc(O)c(O)c1O,i,i,i,-103.4,?,11.6µM
CCOc1ccc(CCNC(=O)c2ccc(Cn3c(=O)c4cccn4c4cccnc43)cc2)cc1,i,i,i,nt,?,12µM
O=C(Nc1cccc(NC(=O)c2cccs2)c1)c1ccc([N+](=O)[O-])o1,i,?,?,-89,i,i
CCOC(=O)c1cn(CC)c2cc(Cl)c([N+](=O)[O-])cc2c1=O,i,i,i,i,i,i
c1ccc2c(c1)ccn1c(Cc3ccsc3)c(C3CCCCC3)nc21,nt,nt,i,nt,nt,nt
Cc1cc(C)n2nc(-c3ccccc3)cc2n1,i,i,8.91µM,i,i,?
COc1cc(C2c3c(oc4ccccc4c3=O)C(=O)N2c2ccccn2)cc(OC)c1OC (stereo unspecified),i,i,i,nt,i,i
CCOC(=O)c1ccc(NC(=O)Cn2nc(SC)c(S(=O)(=O)c3ccc(Cl)cc3)c2N)cc1,i,i,i,nt,i,?
CCN1/C(=C\C=C(C(C)=O)C(C)=O)Sc2ccccc21,i,?,i,i,i,i
CSCCC(NC(=O)c1ccccc1Cl)C(=O)NCCOc1ccc(C)cc1 (stereo unspecified),i,nt,i,nt,nt,nt
O=C(Cn1ncc2c3ccccc3n(Cc3ccccc3)c2c1=O)N1CCN(c2ncccn2)CC1,i,i,i,i,i,16µM
O=S(=O)(O)c1ccc(N=Nc2ccccc2)cc1,i,i,i,i,i,i
COc1cccc(CNCCCSc2nnnn2C)c1,i,i,i,nt,i,i
CCc1nc(NCc2ccccn2)c2oc3ccccc3c2n1,i,i,i,i,i,9.2µM
COc1ccc(CNC(=O)[C@H](C)N2C(=O)N3CCc4c([nH]c5ccccc45)[C@@]3(C)C2=O)cc1OC,i,i,i,i,i,16µM
O=C1c2ccccc2C(=O)c2c(NCc3cccnc3)cccc21,i,i,i,i,i,i
CN(Cc1cccc(F)c1)C(=O)c1ccc(S(=O)(=O)N2CCCCCC2)cc1,i,nt,i,i,i,23µM
CCSC[C@H](NC(=O)[C@H](C)NC(=O)[C@@H](N)Cc1ccc(O)cc1)C(=O)N[C@@H](CC(=O)O)C(=O)N[C@H](C(=O)N[C@@H](C)C(=O)N[C@H](C(=O)N[C@@H](CSCC)C(=O)N[C@H](C(=O)N[C@H](C(=O)N[C@@H](Cc1cnc[nH]1)C(=O)N[C@@H](CCCNC(=N)N)C(=O)N[C@@H](CC(C)C)C(=O)N[C@@H](C)C(=O)NCC(=O)N[C@@H](CC(C)C)C(=O)N[C@@H](CC(C)C)C(=O)N[C@@H](CO)C(=O)N[C@@H](CCCNC(=N)N)C(=O)N[C@@H](CO)C(=O)NCC(=O)NCC(=O)N[C@H](C(=O)N[C@H](C(=O)N[C@@H](CCCCN)C(=O)N[C@@H](CC(N)=O)C(=O)N[C@@H](CC(N)=O)C(=O)N[C@@H](Cc1ccccc1)C(=O)N[C@H](C(=O)N1CCC[C@H]1C(=O)N[C@H](C(=O)N[C@@H](CC(N)=O)C(=O)N[C@H](C(=O)NCC(=O)N[C@@H](CO)C(=O)N[C@@H](CCCCN)C(=O)N[C@@H](C)C(=O)N[C@@H](Cc1ccccc1)C(N)=O)C(C)C)[C@@H](C)O)C(C)C)C(C)C)C(C)C)[C@@H](C)O)C(C)C)[C@@H](C)O)[C@@H](C)O,nt,i,nt,nt,nt,nt
CN(C)c1ccc(/C=C(\C#N)c2ccccn2)cc1,i,i,i,-98,i,?
SMILES,IDH1 R132H inh,Apoferritin bind,Nrf2 activator,Giardia kill,A549 tox,Nrf2 inh
Brc1ccccc1-c1nnc2sc(Cc3ccccc3)nn12,i,i,i,i,?,i
Cc1cccc(/C=C/c2onc(C)c2[N+](=O)[O-])n1,i,nt,i,i,18.4µM,14.6µM
O=C(c1ccc(Cl)cc1)C1CCN(C(=O)NC2CCCCC2)CC1,i,i,i,i,i,18.4µM
CN1CCN(c2ccc(-c3ccc4ccccc4n3)cc2)CC1,i,i,i,?,i,10.3µM
CCN(c1ccccc1)c1ncnc2c1cnn2-c1ccc(C)cc1C,i,i,i,nt,i,nt
O=C(CN1CC(=O)Oc2ccccc21)OCC(=O)c1ccc(Br)cc1,i,nt,13µM,i,?,i
Cc1ccc(C(=O)c2cc([N+](=O)[O-])ccc2N2CC(C)OC(C)C2)cc1 (stereo unspecified),i,i,i,i,i,i
COCCCNC(=O)/C=C1\Sc2ccccc2N(Cc2ccccc2F)C1=O,i,i,11µM,i,i,i
Cc1ccc(C)c(NC(=O)CN(C)C(=O)c2cccc(S(=O)(=O)N3CCN(Cc4ccccc4)CC3)c2)c1,i,i,i,i,i,12µM
CCOC(=O)c1cn(-c2c(Cl)cccc2Cl)c2cc(Cl)c([N+](=O)[O-])cc2c1=O,i,i,11.2µM,?,i,i
CCc1cc(C(=O)N2CCCC(N3CCN(c4cccc(C(F)(F)F)c4)CC3)C2)n(C)n1 (stereo unspecified),i,i,i,i,i,8.2µM
COc1ccc(NC(=O)C(OC(=O)CNC(=O)c2ccccc2)c2ccccc2)cc1Cl (stereo unspecified),nt,nt,nt,nt,i,i
COC(=O)/C(=C\c1ccc([N+](=O)[O-])o1)NC(=O)c1ccccc1,i,i,i,?,i,?
Cc1ccc(-c2noc(CSc3nnc(Cc4ccccc4)n3-c3cccc(C)c3)n2)cc1,i,i,i,i,?,26µM
CC[n+]1c(/C=C/c2ccc(N(C)C)cc2)ccc2ccccc21,i,?,i,i,20.6µM,8.2µM
C/C=C(/C)C(=O)O[C@H]1C[C@@]2(C)O[C@H]2[C@@H](OC(C)=O)C2(C)CC[C@@](O)(C(C)C)C12 (stereo partly specified),nt,i,nt,nt,nt,nt
CCc1ccccc1NS(=O)(=O)c1ccc(-c2coc(C)n2)cc1,i,i,i,nt,i,nt
CCOc1ccc(S(=O)(=O)N(CC(=O)Nc2cccnc2)c2ccccc2)cc1,i,i,i,nt,i,?
Cc1ccc(Cl)cc1N1CCN(C(=O)c2ccc(NC(=O)c3nsc4ccccc34)cc2)CC1,i,i,i,nt,i,nt
O=C(Nc1cc(Cl)ccc1-n1cncn1)c1ccc([N+](=O)[O-])o1,i,nt,13µM,?,i,i
COc1ccccc1CC(=O)Nc1ccc2nc(Nc3cccc(Cl)c3)cc(C)c2c1,i,i,i,nt,i,?
Cc1ccc(C(=O)NCC(=O)OCC(=O)c2ccc3c(c2)OCCO3)cc1C,i,10µM,i,i,i,i
CCc1cccc(NC(=O)Cn2c(=O)ccc3cc(S(=O)(=O)N4CCC(C)CC4)ccc32)c1,i,i,i,nt,i,nt
CC(=O)N1CCN(c2ccc(NC(=O)c3ccc([N+](=O)[O-])o3)cc2Cl)CC1,i,i,?,-81,?,?

# Assay outcomes (PubChem)
